Legend:
Settings in all cases: concentration: 1 μM, replicates: in singlicate; n = 1
[1] = test system: T1, TIE2
T1 construct: gene TEK

[2] = test system: TLK1
[3] = test system: TLK2
[4] = test system: TNIK
[5] = test system: TNK1
[6] = test system: TNK2
[7] = test system: TNNI3K
[8] = test system: T2, TRKA
T2 construct: gene NTRK1

[9] = test system: TRKB
[10] = test system: T3, TRKC
T3 construct: gene NTRK3

[11] = test system: TRPM6
[12] = test system: TSSK1B
[13] = test system: TSSK3
[14] = test system: TTK
[15] = test system: TXK
[16] = test system: TYK2(JH1domain-catalytic)
[17] = test system: TYK2(JH2domain-pseudokinase)
[18] = test system: TYRO3
[19] = test system: ULK1
[20] = test system: ULK2
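Also: KINOMEscan kinase panel screen.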

Row | SMILES | %Inh [1] [%] | %Inh [2] [%] | %Inh [3] [%] | %Inh [4] [%] | %Inh [5] [%] | %Inh [6] [%] | %Inh [7] [%] | %Inh [8] [%] | %Inh [9] [%] | %Inh [10] [%] | %Inh [11] [%] | %Inh [12] [%] | %Inh [13] [%] | %Inh [14] [%] | %Inh [15] [%] | %Inh [16] [%] | %Inh [17] [%] | %Inh [18] [%] | %Inh [19] [%] | %Inh [20] [%]
1 | CCS(=O)c1ccc(-c2coc3ccc(-c4nnc(C)o4)cc23)cc1 (centres unmarked) | 10 | 17 | 0 | 12 | 0 | 3 | 0 | 28 | 5 | 5 | 0 | 0 | 0 | 14 | 0 | 21 | 11 | 0 | 0 | 4
2 | Nc1ncnc2c1ncn2-c1cccc2ccccc12 [SKF-97184] | 0 | 0 | 18 | 10 | 0 | 0 | 0 | 25 | 0 | 6 | 39 | 0 | 0 | 23 | 0 | 68 | 37 | 0 | 24 | 16
3 | Cc1c(Cn2c(C)nn3c(=O)cc(N4CCO[C@H](C)C4)nc23)cccc1C(F)(F)F [GSK2373690] | 0 | 0 | 0 | 0 | 0 | 13 | 4 | 0 | 6 | 11 | 0 | 0 | 14 | 0 | 3 | 0 | 0 | 22 | 14 | 0
4 | O=C(Nc1n[nH]c2nc(-c3ccccc3)c(Cl)cc12)C1CC1 [SB-734909] | 15 | 0 | 6 | 8 | 0 | 0 | 0 | 0 | 0 | 0 | 29 | 0 | 0 | 0 | 4 | 25 | 16 | 0 | 22 | 20
5 | COc1ccc(-c2cc3c(C)nc(N)nc3n([C@H]3CC[C@H](OCCO)CC3)c2=O)cn1 | 0 | 14 | 0 | 0 | 34 | 0 | 1 | 0 | 0 | 0 | 0 | 2 | 0 | 0 | 2 | 0 | 0 | 0 | 0 | 0
6 | Nc1n[nH]c2nnc(-c3ccccc3)c(-c3ccccc3)c12 [GW554060] | 0 | 0 | 0 | 0 | 0 | 19 | 0 | 0 | 14 | 24 | 0 | 13 | 20 | 0 | 12 | 34 | 55 | 10 | 27 | 8
7 | COc1ccc(CNC(=O)NC2CCN(c3ccnc(Nc4ccc(F)cc4)n3)C2)cc1 (centres unmarked) [GSK1379706] | 2 | 26 | 16 | 0 | 0 | 10 | 10 | 54 | 26 | 44 | 4 | 0 | 21 | 21 | 0 | 27 | 23 | 0 | 0 | 0
8 | CCC(=O)c1c(-c2ccccc2)c2cc(Cl)ccc2c(=O)n1Cc1cc(S(C)(=O)=O)n(CC(N)=O)n1 | 24 | 2 | 0 | 4 | 0 | 0 | 0 | 0 | 0 | 0 | 0 | 0 | 0 | 8 | 0 | 0 | 0 | 0 | 0 | 0
9 | COc1cc(Nc2nccc(N3CCC(NC(=O)C4COc5ccccc5O4)C3)n2)cc(OC)c1OC (centres unmarked) [GSK1379761] | 0 | 8 | 0 | 0 | 28 | 6 | 0 | 77 | 31 | 61 | 0 | 0 | 9 | 13 | 10 | 81 | 29 | 0 | 8 | 0
10 | CCC(=O)c1c(-c2ccccc2)c2cc(Cl)ccc2c(=O)n1Cc1cc(S(C)(=O)=O)n(CC(F)F)n1 | 2 | 0 | 0 | 0 | 0 | 0 | 0 | 0 | 0 | 1 | 10 | 0 | 0 | 0 | 6 | 0 | 0 | 0 | 0 | 0
